Measured values as given in PubChem BioAssay AID1159580 (chemical genetic matrix, 2015).
Several values for one entry are separate records, joined by “and”; a condition that tells them apart may be missing. Equal entries are not always repeated. In all, about 5,500 compounds went through this assay and about 2,000 (36%) were called active. Roughly 18% stayed inconclusive and do not appear here. Cut-off read from the data, not from the text of the source: active = normalized growth mostly below about 0.91 (no sharp cut-off); inconclusive = no clear call, values can overlap the other calls; inactive = mostly above about 0.92. Some of the results follow.

Assay: chemical genetic growth profiling, strain panel (AID 1159580);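 note: tested at 20 µM; growth read once vehicle control cultures reached saturation at 30 °C; 1 = growth at the plate median or of vehicle wells; lower values mean less growth of the strain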
Settings: S. cerevisiae deletion strains, growth OD

Measured: normalized growth

CC(N)CCCC(C)(C)O (centres undefined)
inactive: locus YAL013W, strain DEP1, hits give low values 0.998 | locus YAL021C, strain ccr4, hits give low values 0.973 | locus YAL026C, strain drs2, hits give low values 0.993 | locus YAL030W, strain snc1, hits give low values 0.989 | locus YBL061C, strain skt5, hits give low values 0.98 | locus YBR009C, strain hhf1, hits give low values 1.01 | locus YBR021W, strain FUR4, hits give low values 1.02 | locus YBR023C, strain chs3, hits give low values 0.98 | locus YBR171W, strain sec66, hits give low values 0.964 | locus YBR229C, strain ROT2, hits give low values 1.01 | locus YBR231C, strain swc5, hits give low values 0.976 | locus YBR279W, strain paf1, hits give low values 0.984 | locus YCL011C, strain gbp2, hits give low values 0.969 | locus YCL016C, strain dcc1, hits give low values 0.989 | locus YCL029C, strain bik1, hits give low values 1 | locus YCL061C, strain MRC1, hits give low values 0.971 | locus YCL069W, strain vba3, hits give low values 0.979 | locus YCR088W, strain abp1, hits give low values 0.973 | locus YDL005C, strain med2, hits give low values 0.983 | locus YDL035C, strain GPR1, hits give low values 1.02 | locus YDL040C, strain nat1, hits give low values 0.984 | locus YDL074C, strain BRE1, hits give low values 0.979 | locus YDL101C, strain DUN1, hits give low values 0.994 | locus YDL134C, strain PPH21, hits give low values 1.02 | locus YDL185W, strain tfp1, hits give low values 1.01 | locus YDL192W, strain arf1, hits give low values 1.01 | locus YDR001C, strain nth1, hits give low values 0.973 | locus YDR069C, strain doa4, hits give low values 0.981 | locus YDR101C, strain arx1, hits give low values 0.976 | locus YDR137W, strain rgp1, hits give low values 1.01 | locus YDR159W, strain sac3, hits give low values 0.975 | locus YDR162C, strain NBP2, hits give low values 1.01 | locus YDR195W, strain ref2 0.904 | locus YDR297W, strain sur2, hits give low values 0.975 | locus YDR318W, strain mcm21, hits give low values 1.01 | locus YDR334W, strain swr1, hits give low values 0.93 | locus YDR335W, strain msn5, hits give low values 0.985 | locus YDR388W, hits give low values 1.01 | locus YDR392W, strain spt3, hits give low values 0.905 | locus YDR502C, strain sam2, hits give low values 0.996 | locus YEL003W, strain gim4, hits give low values 0.97 | locus YEL037C, strain rad23, hits give low values 0.977 | locus YEL061C, strain CIN8 (second series), hits give low values 0.977 | locus YEL061C, strain CIN8, hits give low values 0.994 | locus YER015W, strain faa2, hits give low values 0.982 | locus YER016W, strain bim1, hits give low values 0.98 | locus YER110C, hits give low values 1.02 | locus YER111C, strain swi4, hits give low values 0.987 | locus YER155C, strain BEM2 (second series), hits give low values 0.972 | locus YER155C, strain BEM2, hits give low values 1 | locus YER167W, strain BCK2, hits give low values 1.01 | locus YFR010W, strain ubp6, hits give low values 0.978 | locus YGL078C, strain dbp3, hits give low values 1.01 | locus YGL086W, strain mad1, hits give low values 0.998 | locus YGL167C, strain pmr1, hits give low values 0.979 | locus YGL173C, strain kem1, hits give low values 0.983 | locus YGL227W, strain vid30, hits give low values 0.981 | locus YGL240W, strain doc1, hits give low values 0.979 | locus YGL248W, strain PDE1, hits give low values 1 | locus YGL253W, strain hxk2, hits give low values 0.977 | locus YGR135W, strain pre9, hits give low values 1.04 | locus YGR229C, strain SMI1, hits give low values 0.99 | locus YGR252W, strain gcn5, hits give low values 1.01 | locus YHR013C, strain ard1, hits give low values 0.959 | locus YHR027C, strain rpn1, hits give low values 0.969 | locus YHR030C, strain SLT2, hits give low values 1.01 and 1.08 | locus YHR079C, strain IRE1 (second series), hits give low values 1.01 | locus YHR079C, strain IRE1, hits give low values 1.08 | locus YHR094C, strain hxt1, hits give low values 1 | locus YHR129C, strain ARP1, hits give low values 1.01 | locus YHR142W, strain chs7, hits give low values 0.954 | locus YHR200W, strain rpn10, hits give low values 1.01 | locus YIL066C, strain RNR3, hits give low values 0.998 | locus YIL073C, strain SPO22, hits give low values 1.05 | locus YIL125W, strain kgd1, hits give low values 1 | locus YIR030C, strain dcg1, hits give low values 1.01 | locus YJL092W, strain hpr5, hits give low values 0.966 | locus YJL095W, strain BCK1 (second series), hits give low values 0.977 | locus YJL095W, strain BCK1, hits give low values 0.972 and 1.1 | locus YJL115W, strain asf1, hits give low values 0.939 | locus YJL129C, strain trk1, hits give low values 0.975 | locus YJL134W, strain LCB3, hits give low values 1.01 | locus YJL154C, strain vps35, hits give low values 0.978 | locus YJL164C, strain tpk1, hits give low values 1.01 | locus YJL166W, strain qcr8, hits give low values 0.987 | locus YJL168C, strain set2, hits give low values 0.997 | locus YJL187C, strain SWE1 (second series), hits give low values 0.974 | locus YJL187C, strain SWE1, hits give low values 0.994 | locus YJR043C, strain POL32, hits give low values 0.989
